Screening data deposited in PubChem by National Center for Advancing Translational Sciences (NCATS).
Only some compounds are listed: those with a hit (about 11% of all), similar ones and a draw of the others.
AMA1 RON2 block: qHTS for Inhibitors of AMA1-RON; Towards Development of Antimalarial Drug Lead: Primary Screen. Plasmodium falciparum AMA1 (3D7) - RON2 peptide interaction. AlphaScreen AMA1-biotinylated RON2 peptide binding. Potency, µM (doses to about 58.2 µM), for the others: top-dose activity change, negative = inhibition, actives largely listed as inhibitors. 0.2% of 360,000 active. AID 720542, 2013;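 note: 0% = vehicle wells and -100% = peptide control; nearly all actives have a fitted effect of over 45% in size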
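AMA1 (3D7) with his tag at 25 nM final met compounds first, then biotinylated RON2 peptide at 25 nM; detection used donor plus acceptor beads, 10 µg/mL apiece, read by AlphaScreen after 30 min at room temperature.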
Pf growth 48h: Primary qHTS for delayed death inhibitors of the malarial parasite plastid, 48 hour incubation; AID 504832, 2011; P. falciparum luciferase growth in erythrocytes, 48 h; Potency, µM (top dose mostly 28.7 µM), for inactives: at the highest dose activity change, negative = inhibition, most hits filed as inhibitors; 5.9% of 310,000 active
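Read-out is firefly luciferase luminescence from an integrated reporter in P. falciparum, so falling signal marks reduced parasite growth. Infected erythrocytes were at 2% hematocrit and 0.1% parasitemia (final) in Albumax-supplemented RPMI 1640.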
Pf growth 96h: Primary qHTS for delayed death inhibitors of the malarial parasite plastid, 96 hour incubation. P. falciparum luciferase reporter growth, 96 h. 6.9% of 320,000 active. Potency, µM (series often up to 28.7 µM), for the others: top-dose activity change, negative = inhibition, hits mostly inhibitors
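Two parasite generations (96 h, 37 C, 5% CO2) of compound exposure in infected erythrocytes (0.05% parasitemia, 2% hematocrit). Luciferase-reporter P. falciparum; decreased luminescence indicates inhibited growth, aimed at apicoplast-acting delayed death.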
AmpC inh no detg: qHTS Inhibitors of AmpC Beta-Lactamase (assay without detergent). Potency, µM (titrated, usually from 57.1 µM), without a hit: at the highest dose activity change, negative = inhibition, actives largely listed as inhibitors. 0.52% of 330,000 active. AmpC nitrocefin hydrolysis, absorbance 480 nm, 0.0001% Triton;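 note: plate controls were no compound for no effect and no enzyme for full effect; nearly all actives have a fitted effect of over 20% in size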
Target sequence (P00811 whole entry, looked up): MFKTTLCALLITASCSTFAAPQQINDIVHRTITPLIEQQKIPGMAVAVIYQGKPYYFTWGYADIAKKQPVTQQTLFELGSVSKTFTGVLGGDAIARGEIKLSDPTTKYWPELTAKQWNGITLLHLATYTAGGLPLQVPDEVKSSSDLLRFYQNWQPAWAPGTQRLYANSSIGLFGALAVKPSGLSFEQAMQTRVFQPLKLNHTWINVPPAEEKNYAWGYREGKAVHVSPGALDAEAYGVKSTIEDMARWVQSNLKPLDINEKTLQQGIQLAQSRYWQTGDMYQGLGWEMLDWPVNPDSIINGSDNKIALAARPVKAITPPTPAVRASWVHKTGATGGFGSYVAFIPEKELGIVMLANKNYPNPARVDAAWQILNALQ
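AmpC (5.3 nM in the dispensed reagent) in 20 mM phosphate pH 7.0 with 0.01% (detergent screen) or 0.0001% Triton X-100 was preincubated with compounds for 15 min at room temperature. Nitrocefin was then added from an 800 uM solution, and hydrolysis was followed at 480 nm.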
AmpC inh detg: qHTS Inhibitors of AmpC Beta-Lactamase (assay with detergent); AID 485294, 2010; Potency, µM (top dose mostly 114 µM), for inactives: at the highest dose activity change, negative = inhibition, actives largely listed as inhibitors; AmpC hydrolysis of nitrocefin, absorbance 480 nm, 0.01% Triton; P00811; 0.041% of 370,000 active;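 note: 0% = no-compound wells and -100% = no-enzyme wells; nearly all actives have a fitted effect of over 25% in size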
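20 mM phosphate pH 7.0 + 0.01% (detergent screen) or 0.0001% Triton X-100; 5.3 nM AmpC reagent; cpd preinc 15 min RT; nitrocefin (800 uM stock) to start; A480 q20 s × 4 min; Activity was normalised to no-enzyme and no-compound control wells.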
HCV inhibitor: qHTS Assay for Inhibitors of Hepatitis C Virus (HCV); Huh7.5.1 HCVcc-Cre infection, luciferase reporter, 44 h; Potency, µM (top dose mostly 41.8 µM), for the others: at the top dose activity change, negative = inhibition, hits mostly inhibitors; 3.4% of 340,000 active
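Cells (1,000/well) were plated 4 h before compound, then infected with HCVcc-Cre virus (~0.5 moi). After 44 h further culture, infection was read as luciferase luminescence following a 15 min substrate incubation at room temperature.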
* hit, by the source's call; u = inconclusive; x = not tested or not shown; [ ] = remark or other dose. Calls come from the whole dose curve; as a rule, active = well fitted curve in the direction sought with a large enough effect; inconclusive = small, poorly fitted or top-dose-only effect, or another doubt; inactive = no such curve, though single readings can be large; an effect the other way counts as inactive or inconclusive. Unless noted, % is set by controls: 0 for no effect and ±100 for the full control effect; potency is the fitted concentration of half-maximal effect.

SMILES | AMA1 RON2 block | Pf growth 48h | Pf growth 96h | AmpC inh no detg | AmpC inh detg | HCV inhibitor
Cc1ccc(N2C(=O)N3[C@H](c4ccc(Cl)cc4)[C@@H]4C(=O)N(C5CCCCC5)C(=O)[C@@H]4[C@]3(Cc3ccccc3)C2=O)cc1 | -2% | u | 3.7µM* | -3% | -13% | u
Cc1cccc(C)c1NC(=O)CN1C(=O)c2cccc3cccc1c23 | x | x | x | x | 8% | x
CC1CCc2c(C(=O)NCCCN3CCOCC3)csc2C1 (stereo unspecified) | 5% | 5% | x | 60% | 9% | u
Cc1cc2nc3c(=O)n(C)c(=O)n(C)c3nc2cc1N=CN(C)C | x | x | x | x | -5% | x
CCOc1ccc(-c2cc(-c3nc(-c4cc(OC)c(OC)c(OC)c4)no3)[nH]n2)cc1 | x | x | x | x | 1% | x
COc1cccc(OCc2cc(C(=O)N3CCC(c4ccncc4)CC3)no2)c1 | -3% | 6% | -26% | 63% | u | 10µM*
Cc1cccc(NC(=O)CSc2nc3[nH]ncc3c(=O)n2-c2ccccc2)c1 | x | -8% | 7.4µM* | 8.9µM* | -13% | x
C=CCSc1nnc(-c2cc(C(C)(C)C)nn2Cc2ccc(F)cc2)n1C | 7% | 13µM* | 9.3µM* | 45% | -5% | -12%
NC(N)=N/N=C/c1ccc(OCc2ccccc2)c(OCc2ccccc2)c1 | -4% | 0.52µM* | u | -10% | -3% | u
CC(C)CCOC(=O)/C(=C/c1ccco1)NC(=O)/C=C/c1ccccc1 | 17% | u | 4.1µM* | -53% | -1% | 12%
Cc1ccc(N(CC(=O)NCC2CCCO2)C(=O)CCC(=O)Nc2ccccn2)cc1 (stereo unspecified) | 15% | -7% | 0.59µM* | 3% | -13% | 5%
O=C(CN(Cc1ccco1)C(=O)c1cc(=O)[nH]c2ccccc12)Nc1ccccc1Br | -9% | u | 9.3µM* | -17% | -13% | 3%
O=C(NNS(=O)(=O)c1ccc(F)cc1)c1ccccc1F | 4% | 32% | u | -6% | 1% | 4%
Cc1nc(C)c(-c2ccc(SCC(=O)Nc3ccccc3F)nn2)s1 | x | x | x | x | 2% | x
COc1ccc(NS(=O)(=O)c2cc(NC(=O)c3ccco3)ccc2N2CCCC2)cc1 | 2% | u | u | -27% | -4% | 10µM*
N#Cc1ccccc1NC(=O)C(=O)NCCc1csc(-c2ccc(F)cc2)n1 | x | -2% | -23% | -38% | -10% | x
O=C(c1ccc(CS(=O)c2ccccc2Cl)o1)N1CCN(c2ccccc2F)CC1 (stereo unspecified) | x | x | x | x | 17% | x
COc1ccc(Nc2nnc(-c3ccc(C)cc3)c3ccccc23)cc1C(=O)N1CCCCC1 | -5% | 6.6µM* | 1.2µM* | 141% | u | u
CSc1nnc(NC(=O)c2nc(S(=O)(=O)Cc3cccc(C)c3)ncc2Cl)s1 | 53% | -32% | u | -26% | 11% | 13µM*
CN1CCN(c2ccc(NC(=O)c3ccc(-c4ccccc4F)o3)cc2)CC1 | u | -56% | u | 49% | u | 10µM*
CCn1c(=O)n(-c2ccc(C)c(F)c2)c(=O)c2sc3ccccc3c21 | x | x | x | x | 4% | x
O=C1C(c2ccc(F)cc2)N(Cc2ccccc2Cl)C(=O)CN1C1CCCCC1 (stereo unspecified) | x | x | x | x | -2% | x
Cc1c(OC(C)C(=O)N[C@H](C(=O)O)c2ccccc2)ccc2c3c(c(=O)oc12)CCCC3 (stereo partly specified) | -11% | u | u | -34% | u | 0%
COc1ccccc1Nc1ncccc1C(=O)O | 21% | 11% | 9.3µM* | -14% | -8% | 21%
O=C(NCc1ccncc1)c1cccc(S(=O)(=O)N2CCc3ccccc32)c1 | 1% | u | u | -13% | -2% | 11µM*
SMILES | AMA1 RON2 block | Pf growth 48h | Pf growth 96h | AmpC inh no detg | AmpC inh detg | HCV inhibitor
COc1ccccc1N1CCN(S(=O)(=O)c2cc(C(=O)Nc3ccc(Oc4ccccc4)cc3)ccc2F)CC1 | x | x | x | x | 5% | x
COc1ccc(N2CCN(C(=O)C(CC(C)C)NS(=O)(=O)c3ccc4nc(C)sc4c3)CC2)cc1 (stereo unspecified) | x | x | x | x | -9% | x
CCc1nnc(NC(=O)c2nc(S(=O)(=O)Cc3cccc(C)c3)ncc2Cl)s1 | 69% | -4% | 35% | 103% | -8% | 11µM*
Cc1cc(C)c2c(-n3cccc3)c(C(=O)NCCCN3CCCCC3)sc2n1 | x | x | x | x | 23% | x
CCn1ccnc1CN1CCCC(C(=O)c2ccc3cc(OC)ccc3c2)C1 (stereo unspecified) | -16% | 2.9µM* | u | 161% | -2% | 10µM*
COc1ccc(OC)c(S(=O)(=O)Nc2ccc(O)c3ccccc23)c1 | -14% | 1.2µM* | x | -34% | 2% | u
COc1ccc(CCNC(=O)C2CCN(S(=O)(=O)c3ccc4nc5c(c(C(=O)O)c4c3)CCCC5)CC2)cc1OC | 10% | 21% | 9.3µM* | -8% | 3% | 26%
COCCNC(=O)C(c1ccc(C)cc1)N(C(=O)CCC(=O)Nc1ccccn1)c1ccc(F)cc1 (stereo unspecified) | -3% | 0% | -14% | 145% | 3% | 17%
O=C(CCCC1=NS(=O)(=O)c2ccccc2N1)NCCc1ccc(Cl)cc1 | -5% | -6% | 4% | -17% | 1% | 6%
Cc1cc(C)cc(NC(=O)C2CCCN(C(=O)c3cnn(-c4ccccc4)c3-n3cccc3)C2)c1 (stereo unspecified) | x | x | x | x | 13% | x
C[C@H](O)CN(C)C | x | 6% | -13% | x | x | x
CCCCCCCCCn1c2c(c(=N)c3c1CCC3)CCC2 | 0% | 0.29µM* | 0.13µM* | 42% | u | 0.89µM*
CCSc1nc2ccc(OC)cc2cc1C#N | 15% | 45% | 0% | -24% | -3% | 10µM*
CCC(C(=O)NCc1cc(OC)ccc1OC)n1nc(C)c2sc3ccccc3c2c1=O (stereo unspecified) | x | x | x | x | 4% | x
CCc1cccc(CC)c1N(COC)C(=O)CCl | -15% | x | x | x | x | -6%
